MEKK2 mut-MEK5 = signal of MEK5 binding to mutant human MEKK2 PB1 domain. bead flow cytometry, Alexa488-MEK5 binding to MEKK2 mutant. percent response, % at 10 µM. AID 1530. 290,000 compounds, 0.35% hits; in the data active means percent response above about 24%, passing the limit was not always enough
MEKK3 PB1 HTS = modulators (inhibitors or enhancers) of MEK5 binding to human MEKK3 PB1 domain | Q99759 | bead-based flow cytometry, Alexa488-MEK5 binding to MEKK3; actives lie on both sides; 0 = blocked by unlabeled MEK5, 100 = vehicle | binding response (% of control), % at 10 µM | 290,000 compounds, 1.4% hits | AID 1529;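 active means binding response more than 3 SD above or below the average of its plate-row segment, actives on both sides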;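 further: Alexa488 bead fluorescence after subtracting the streptavidin-only scavenger bead signal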
Target sequence (Q99759 whole entry, looked up, the tested form may be a part): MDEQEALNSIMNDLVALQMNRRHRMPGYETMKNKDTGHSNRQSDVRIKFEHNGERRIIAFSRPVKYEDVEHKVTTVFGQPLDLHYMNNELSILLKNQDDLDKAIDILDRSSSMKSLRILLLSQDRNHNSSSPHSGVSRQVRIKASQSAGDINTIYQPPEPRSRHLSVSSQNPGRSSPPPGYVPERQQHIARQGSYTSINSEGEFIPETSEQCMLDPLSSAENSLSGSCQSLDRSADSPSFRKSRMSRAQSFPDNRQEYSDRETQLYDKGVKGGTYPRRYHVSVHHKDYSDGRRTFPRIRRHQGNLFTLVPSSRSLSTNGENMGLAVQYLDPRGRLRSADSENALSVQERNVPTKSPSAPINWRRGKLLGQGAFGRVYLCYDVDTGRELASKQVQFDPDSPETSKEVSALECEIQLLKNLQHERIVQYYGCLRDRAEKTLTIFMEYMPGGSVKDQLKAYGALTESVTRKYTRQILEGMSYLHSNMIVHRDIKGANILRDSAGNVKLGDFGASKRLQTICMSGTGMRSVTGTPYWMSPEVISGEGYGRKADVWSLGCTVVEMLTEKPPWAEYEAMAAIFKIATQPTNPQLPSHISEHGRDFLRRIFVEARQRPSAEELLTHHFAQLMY
Beta2AR agonist = agonists of human beta-2 adrenergic receptor inducing internalization. P07550. Am2.2-beta2AR cells, FAP receptor internalization, flow cytometry. response, % (concentration not given with the values). 340,000 compounds, 0.43% hits;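 active means response above a set limit, near 3 SD of response in nonfluorescent compounds, cut at about 42% in these data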
GRK2 aptamer HTS = blocks RNA aptamer binding to human GRK2. 330,000 compounds, 0.59% hits. inhibition of aptamer binding, % at 10 µM. bead flow cytometry, FAM-aptamer displacement from GRK2;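 active means inhibition of aptamer binding above 40%, roughly 3 SD of noise, on plates passing a quality check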;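 further: median bead fluorescence of bound FAM aptamer so fluorescent compounds give negative values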
MEKK2wt PB1 HTS = raises or lowers MEK5 binding to wildtype human MEKK2 PB1 domain | Q9Y2U5 | bead flow cytometry, Alexa488-MEK5 binding to MEKK2 WT; actives lie on both sides | binding response (% of control), % at 10 µM | 290,000 compounds, 1.1% hits; in the data active means binding response below about 67% or above about 130%
MEKK2wt confirm = raises or lowers MEK5 binding to wildtype human MEKK2, retest. shares compounds with MEKK3 PB1 HTS. bead flow cytometry, Alexa488-MEK5 binding to MEKK2 WT; actives lie on both sides. binding response (% of control), % at 10 µM. 5,900 compounds, 2.4% hits. AID 1892; in the data active means binding response below about 16% or above about 210%; inactive means in between
MEKK2mut-MEK5 = signal of MEK5 binding to mutant human MEKK2, retest | bead flow cytometry, Alexa488-MEK5 binding to MEKK2 mutant | AID 1893 | percent response, % at 10 µM | 5,900 compounds, 2% hits | shares compounds with MEKK3 PB1 HTS; in the data active means percent response mostly above about 71%, no sharp cut-off; inactive means mostly below about 38%;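 further: higher means compound restores mutant binding toward wildtype level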
MEKK3-MEK5 inh = MEKK3-MEK5 PB1 inhibition, single concentration confirmation | shares compounds with MEKK3 PB1 HTS | bead flow cytometry, Alexa488-MEK5 binding to MEKK3; hits give low values | binding response (% of control), % at 10 µM | 5,900 compounds, 1.8% hits;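 active means binding response below 72% of control, or above a set upper limit, though filed actives all read lower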;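 further: 100% = DMSO only wells and 0% = binding blocked by excess unlabeled MEK5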
Active calls of the source: *; [ ] = remark or other dose. Sampled rows, rich in hits. Any-hit rate of the full collection: about 2.9%.

Screening Cc1ccc(Nc2nc(NCC3CCCO3)nc(N)c2[N+](=O)[O-])cc1C (configuration not stated) returned MEKK2 mut-MEK5 -1.0, MEKK3 PB1 HTS 74.0*[inhibitor], Beta2AR agonist -8.9, GRK2 aptamer HTS 5.0, MEKK2wt PB1 HTS 95.0, MEKK2wt confirm 106.0, MEKK2mut-MEK5 5.0 and MEKK3-MEK5 inh 102.0.
Screening CCCOc1ccc(C(=O)Nc2ccc(NC(=O)c3cccs3)cc2)cc1 returned MEKK2 mut-MEK5 -2.0, MEKK3 PB1 HTS 106.0, Beta2AR agonist -6.2, GRK2 aptamer HTS 0.0 and MEKK2wt PB1 HTS 105.0.
Cc1cccc(Nc2nc(NCc3ccco3)c3ccccc3n2)c1 was read as MEKK2 mut-MEK5 14.0, MEKK3 PB1 HTS 106.0, Beta2AR agonist 38.7, GRK2 aptamer HTS 8.0, MEKK2wt PB1 HTS 145.0*, MEKK2wt confirm 191.0, MEKK2mut-MEK5 57.0 and MEKK3-MEK5 inh 106.0.
For O=C(CN1C(=O)NC2NC(=O)NC21)NN=C1CCCC1 (configuration not stated) the results were MEKK2 mut-MEK5 0.0, MEKK3 PB1 HTS 150.0*, Beta2AR agonist -7.7, GRK2 aptamer HTS 0.0, MEKK2wt PB1 HTS 109.0, MEKK2wt confirm 104.0, MEKK2mut-MEK5 7.0 and MEKK3-MEK5 inh 102.0.
CC(C)C[C@@H](CC#N)N1CCN(Cc2ccccc2)CCC1=O was read as MEKK2 mut-MEK5 -4.0, MEKK3 PB1 HTS 99.0, Beta2AR agonist -14.9, GRK2 aptamer HTS 1.0 and MEKK2wt PB1 HTS 98.0.
O=C(NCC1OCCc2ccccc21)c1ccc(NC(=O)c2ccc(Cl)cc2)cc1 (configuration not stated) was read as MEKK2 mut-MEK5 2.0, MEKK3 PB1 HTS 134.0*, Beta2AR agonist -2.1, GRK2 aptamer HTS 2.0, MEKK2wt PB1 HTS 112.0, MEKK2wt confirm 105.0, MEKK2mut-MEK5 9.0 and MEKK3-MEK5 inh 106.0.
Screening COc1cccc(NC(=O)Nc2nnc(-c3ccccc3SCc3ccccc3)s2)c1 returned MEKK2 mut-MEK5 18.0, MEKK3 PB1 HTS 115.0, Beta2AR agonist -3.2, GRK2 aptamer HTS 1.0 and MEKK2wt PB1 HTS 114.0.
`COc1ccc(C(=O)Nc2ccccc2C(=O)NCCCn2ccnc2)cc1` gave MEKK2 mut-MEK5 11.0, MEKK3 PB1 HTS 122.0*, Beta2AR agonist 1.4, MEKK2wt PB1 HTS 121.0, MEKK2wt confirm 111.0, MEKK2mut-MEK5 8.0 and MEKK3-MEK5 inh 108.0.
`COc1ccc(C2=NS(=O)(=O)N(C)C(C(=O)Nc3ccc(OC)c(OC)c3)=C2)cc1` gave MEKK2 mut-MEK5 0.0, MEKK3 PB1 HTS 97.0, Beta2AR agonist -4.4, GRK2 aptamer HTS 2.0 and MEKK2wt PB1 HTS 94.0.
For CCC(=O)N1CC2(C)CN(C(=O)CC)CC(C)(C1)C2 the results were MEKK2 mut-MEK5 8.0, MEKK3 PB1 HTS 129.0*, Beta2AR agonist -2.0, GRK2 aptamer HTS 0.0, MEKK2wt PB1 HTS 122.0, MEKK2wt confirm 100.0, MEKK2mut-MEK5 -3.0 and MEKK3-MEK5 inh 101.0.
Screening CSc1nncc(/C(C)=N/O)n1 returned MEKK2 mut-MEK5 -2.0, MEKK3 PB1 HTS 76.0, Beta2AR agonist -6.9, GRK2 aptamer HTS 1.0 and MEKK2wt PB1 HTS 98.0.
`O=C(CN1CCN(Cc2ccc3c(c2)OCO3)CC1)N1CCc2[nH]c3ccc(F)cc3c2C1` gave MEKK2 mut-MEK5 32.0*, MEKK3 PB1 HTS 110.0, Beta2AR agonist -9.9, GRK2 aptamer HTS 0.0, MEKK2wt PB1 HTS 129.0, MEKK2wt confirm 118.0, MEKK2mut-MEK5 9.0 and MEKK3-MEK5 inh 105.0.
`O=C(/C=C/Nc1ccc(Cc2ccc(N/C=C/C(=O)C(F)(F)F)cc2)cc1)C(F)(F)F` gave MEKK2 mut-MEK5 0.0, MEKK3 PB1 HTS 134.0*, Beta2AR agonist 2.1, GRK2 aptamer HTS 0.0, MEKK2wt PB1 HTS 102.0, MEKK2wt confirm 103.0, MEKK2mut-MEK5 0.0 and MEKK3-MEK5 inh 102.0.
For N#CNC(=Nc1cccc(F)c1)SCc1cccc(F)c1 the results were MEKK2 mut-MEK5 1.0, MEKK3 PB1 HTS 136.0*, Beta2AR agonist 23.9, GRK2 aptamer HTS 0.0, MEKK2wt PB1 HTS 107.0, MEKK2wt confirm 105.0, MEKK2mut-MEK5 2.0 and MEKK3-MEK5 inh 100.0.
